Measured values from PubChem BioAssay AID1745850 (National Center for Advancing Translational Sciences (NCATS), 2022).
Out of some 2,100 compounds screened, about 260 (12%) were called active. About 58% were inconclusive and are not listed. Calls come from the whole dose curve; as a rule, active = well fitted cell-killing curve with a large enough effect; inconclusive = small, poorly fitted or top-dose-only effect, or effect the other way; inactive = flat fitted curve, though single readings scatter. The list shows a part of the results.

Test: Viability Counterscreen for Confirmatory qHTS for Inhibitors of ATXN expression; note: nearly all actives have a fitted effect of over 50% in size
Settings: HEK-293 ATXN2-luc cells viability, CellTiter-Fluor, 24 h; activity change, negative = cytotoxicity: at the top concentration
Procedure, shortened: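 Cells with an ATXN2-luciferase reporter were dosed in a dilution series for 24 h at 37 degrees C. Viability was read first with Gly-Phe-AFC at 25 uM final (fluorescence, ex 405/em 540), then SteadyGlo luminescence. Medium-only wells defined 100% inhibition.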
Potency is the fitted concentration of half-maximal effect.

SMILES | activity change, negative = cytotoxicity | Potency
Nc1c(C(=O)NCc2ccc3c(c2)OCO3)c2nc3ccccc3nc2n1CCCN1CCOCC1 | -24.5% [at 57.5 µM] (inactive) | 
CC(=O)c1cccc(-c2csc3ncnc(Sc4nnnn4C)c23)c1 |  | 11.2 µM (active)
CC1CCCN(S(=O)(=O)c2ccc(C(=O)Nc3nnc(-c4ccccc4Cl)o3)cc2)C1 (centres undefined) | -17.5% (inactive) | 
CCc1c(C)nc2ncnn2c1N1CCC(C(=O)Nc2ccc(C)cc2)CC1 | -16.8% [at 57.5 µM] (inactive) | 
CN(C)CCNc1ccc2ncn3c4ccc(O)cc4c(=O)c1c23 | -23.3% (inactive) | 
COc1ccc(C(=O)Nn2c(SCC(=O)c3ccccc3)nc3ccccc3c2=O)cc1 | -26% [at 57.5 µM] (inactive) | 
CC1(C(=O)NCc2ccco2)CCN1C(=O)C1(c2ccccc2)CC1 (centres undefined) | -2.76% (inactive) | 
COc1ccc(-c2csc(NC(=O)c3ccccc3NS(=O)(=O)c3ccc(F)c(F)c3)n2)cc1 |  | 5.62 µM (active)
O=S(=O)(Nc1cccc2cccnc12)c1ccccc1 |  | 1.78 µM (active)
CN(C)CCNC(=O)c1ccc(Cl)c2cc3ccccc3nc12 |  | 10 µM (active)
COc1ccc(Cl)cc1S(=O)(=O)N1CCN(C(=O)c2n[nH]c(=O)c3ccccc23)CC1 | -15.9% (inactive) | 
O=C(Cc1coc2cc3c(cc12)CCC3)OCC(=O)N1CCCC1=O | -16.8% [at 57.5 µM] (inactive) | 
Cc1ccccc1C(=O)/C(C#N)=N/Nc1c(C)n(C)n(-c2ccccc2)c1=O |  | 10 µM (active)
Cc1cc(C(=O)CN2C(=O)c3ccccc3S2(=O)=O)c(C)n1CC1CCCO1 (centres undefined) | -6.33% [at 57.5 µM] (inactive) | 
CCc1ccc(C(O)c2ncc(-c3cccc(C(F)(F)F)c3)[nH]2)cc1 (centres undefined) | -28.4% [at 57.5 µM] (inactive) | 
O=C(Nc1c(Cl)cccc1Cl)Oc1cccc2cccnc12 | -28% [at 57.5 µM] (inactive) | 
CC1=CC(C)(C)N2C(=O)C3(SCC(=O)N3c3ccc(F)cc3)c3cc(C)cc1c32 (centres undefined) | -20.4% (inactive) | 
Cc1ccc(NC(=O)CNC(=O)c2cccc(Cl)c2)nc1 | -22.1% [at 57.5 µM] (inactive) | 
CC1(C)Cc2c(ccc3ccccc23)C2=C(C(=O)N3CCCC3)C(=O)C(=O)N21 | -14.3% [at 57.5 µM] (inactive) | 
CC(C)CC(N)c1csc(Nc2ccc(C(=O)N(C)Cc3ccccc3)cn2)n1 (centres undefined) |  | 14.1 µM (active)
Cc1nn(-c2ccccn2)c2c1C(=O)CC(C)(C)C2N=[N+]=[N-] (centres undefined) | -2.41% (inactive) | 
O=C(Nc1cccc(S(=O)(=O)N2CCOCC2)c1)c1ccc2c(=O)n3c(nc2c1)CCCCC3 | -27.9% (inactive) | 
CCn1c2ccccc2c2cc(NC(=O)COC(=O)c3cc(S(=O)(=O)N4CCCCC4)ccc3Cl)ccc21 | 1.01% (inactive) | 

SMILES | activity change, negative = cytotoxicity | Potency
C=CCn1cnc2c(c1=O)c1nc3ccccc3nc1n2/N=C/c1cc(OC)c(OC)c(OC)c1 |  | 20 µM (active)
CN(CC(=O)Nc1ccc(Cl)c(C(F)(F)F)c1)C(=O)c1cccnc1Sc1ccccc1 | -12% [at 57.5 µM] (inactive) | 
OCCNc1c2ccccc2nc2c(F)c(F)c(F)c(F)c12 | 19.5% [at 57.5 µM] (inactive) | 
O=[N+]([O-])c1ccc(O)c(/C=N/Nc2ncnc3c2cnn3-c2ccccc2)c1 |  | 12.6 µM (active)
Cc1nnc(SCC(N)=O)n1CC1CCCO1 (centres undefined) | -18.5% [at 57.5 µM] (inactive) | 
Cc1ccc(S(=O)(=O)c2nc(NCc3ccc4c(c3)OCO4)sc2Cl)cc1 | -19.2% [at 57.5 µM] (inactive) | 
CCCC/C(C)=N/NC(=O)c1cn(-c2ccccc2)nc1-c1ccccc1 | 4.09% (inactive) | 
NS(=O)(=O)c1ccc(N2N=C(c3ccc(Br)cc3)CC2c2ccc(F)cc2)cc1 (centres undefined) | -21.3% [at 57.5 µM] (inactive) | 
Cc1nonc1C(=O)N/N=C/c1ccc(O)cc1O | -19% (inactive) | 
O=c1[nH]c(CN2CCN(c3ncccn3)CC2)nc2c(Br)cc(Br)cc12 | -9.08% (inactive) | 
CCN(Cc1ccccc1)S(=O)(=O)c1ccc(C(=O)Nc2nnc(C3CC3)o2)cc1 | -14.9% (inactive) | 
CCOC(=O)Nc1ccc(N2CCOCC2)c(S(=O)(=O)Nc2ccc(Cl)cc2)c1 | -10.2% (inactive) | 
N#C/C(=N\Nc1cccc([N+](=O)[O-])c1)C(=O)c1ccc(Br)cc1 |  | 2.51 µM (active)
Cc1ccc(Cc2cnc(N3C(=N)SC(C)C3=O)s2)cc1 (centres undefined) | -8.77% (inactive) | 
Cc1c(CC(=O)NCCCC(=O)O)c(=O)oc2cc3c(cc12)CCC(C)(C)O3 | -20.8% [at 57.5 µM] (inactive) | 
COc1ccc(C2CC(c3cccc(Cl)c3)=NN2c2ccc(S(N)(=O)=O)cc2)cc1 (centres undefined) | 3.61% [at 57.5 µM] (inactive) | 
Cc1cc(=O)oc2c1c(C)nn2-c1cccc(Cl)c1 | -2.37% (inactive) | 
Cc1ccc(CN2CCC(c3nc4ccc(Cl)cc4[nH]3)CC2)cc1 | -21.1% [at 57.5 µM] (inactive) | 
Cc1ccc(N/C(N)=N/c2nc(C)cc(N3CCCCC3)n2)c(C)c1 |  | 3.16 µM (active)
Cc1nc2ccc(NC(=O)c3cccc(S(=O)(=O)N(C)c4ccccc4)c3)cc2s1 |  | 3.16 µM (active)
O=C(N/N=C\c1ccc([N+](=O)[O-])s1)c1cncc(Br)c1 |  | 11.2 µM (active)
O=C(CNC(=O)c1cccc(Br)c1)N/N=C/c1cc(Br)cc(Br)c1O | -26.1% [at 57.5 µM] (inactive) | 
NC(=O)CC(NC(=O)Cc1ccc(Br)cc1)c1ccc(NC2CCCC2)c([N+](=O)[O-])c1 (centres undefined) | -17.4% (inactive) | 

SMILES | activity change, negative = cytotoxicity | Potency
Cc1cc(C)n(-c2ccc(C(=O)N3CCN(S(=O)(=O)c4cccc(Br)c4)CC3)cc2)n1 | -15.9% (inactive) | 
CC(=O)C(C(C)=O)c1c(Cl)c(O)c(O)c2c(C(=O)c3ccccc3)coc12 |  | 12.6 µM (active)
Cc1cc(NC(=O)CSc2nccn2-c2cccc(C)c2C)no1 | -14.2% (inactive) | 
COc1cccc(/C=N/n2c(N)c(S(=O)(=O)c3cccs3)c3nc4ccccc4nc32)c1OC |  | 22.4 µM (active)
NC(N)=N/N=C/c1ccc2cccc(OCc3ccccc3)c2n1 |  | 15.8 µM (active)
Cc1onc(-c2ccccc2)c1C(=O)N/N=C/c1c[nH]c2ccccc12 | -15.8% [at 57.5 µM] (inactive) | 
N=c1n(CCN2CCCCC2)c2ccccc2n1CC(O)c1ccc(Cl)c(Cl)c1 (centres undefined) |  | 25.1 µM (active)
CC1CCN(Cc2c(C(=O)N/N=C/c3cc(Cl)ccc3O)nnn2-c2nonc2N)CC1 | -9.41% (inactive) | 
COc1ccc(/C(N)=N/OC(=O)N2CCOCC2)cc1 | -25.5% (inactive) | 
Cc1sc2nc(CN3CCCC3)nc(N3CCC(C(N)=O)CC3)c2c1C | -12.6% [at 57.5 µM] (inactive) | 
COc1ccc(C(=O)NC(=C(Cl)Cl)S(=O)(=O)c2ccc(C)cc2)cc1 | -18% (inactive) | 
CN1CCC2(CC1)N=C(c1ccc(F)cc1)C(=S)N2C(=O)c1ccc(C(C)(C)C)cc1 | -27.6% [at 57.5 µM] (inactive) | 
CC(C)N(Cc1ccccc1)C(=O)/C=C/c1ccccc1[N+](=O)[O-] | -23.4% [at 57.5 µM] (inactive) | 
CC(C)C(CCNCc1ccccn1)c1ccc(Cl)cc1 (centres undefined) | -16.9% [at 57.5 µM] (inactive) | 
CCN(CC)c1ccc(C(=O)N/N=C/c2ccccc2OC(F)F)cc1 | -18.3% (inactive) | 
CC1CC(C)CN(CCCNC(=O)c2cc3c(s2)-c2ccccc2OC3)C1 (centres undefined) | -15.7% (inactive) | 
CN(C)CCCN(C(=O)c1ccco1)c1nc2cc3c(cc2s1)OCO3 | -18.9% [at 57.5 µM] (inactive) | 
CCOc1cc(/C=N/Nc2cc(C)nc(-n3nc(C)cc3C)n2)ccc1O |  | 3.98 µM (active)
O=C1C=Cc2cccc3ccc(O)c1c23 | 4.45% (inactive) | 
Cn1c(CCc2nc3ccccc3[nH]2)nnc1SCC#N | -10.6% [at 57.5 µM] (inactive) | 
COc1cc2nc(CN(C)Cc3ccc(SC)cc3)[nH]c(=O)c2cc1OC | -14.4% [at 57.5 µM] (inactive) | 
CCN(CC)S(=O)(=O)c1ccc(C)c(NC(=S)N2CCN(c3ccccn3)CC2)c1 | -29.4% [at 57.5 µM] (inactive) | 
Cc1ccc(C)n1-c1ccc(C(=O)N2CCC(C(N)=O)CC2)cc1 | -2.84% (inactive) | 

SMILES | activity change, negative = cytotoxicity | Potency
CN(C)CCNc1ncnc2c1sc1nc(N3CCCC3)c3c(c12)CC(C)(C)OC3 |  | 25.1 µM (active)
Cc1cnc(NC(=O)C2CC(=O)N(c3cccc(Cl)c3)C2)s1 (centres undefined) | -21% (inactive) | 
Cc1ccc2nc(-c3ccccn3)c(NC3CCCC3)n2c1 | -22.4% (inactive) | 
Cc1nc(-c2cccc(NC(=O)c3cccc(S(=O)(=O)N4CCCC4)c3)c2)cs1 |  | 28.2 µM (active)
CSc1ncnc2c1ncn2CC(=O)C1CCC2C3CCC4=CC(=O)CCC4(C)C3CCC12C (centres undefined) |  | 17.8 µM (active)
CCc1nnc(NC(=O)c2ccc(S(=O)(=O)N(C)c3ccccc3)cc2)o1 | -10.3% (inactive) | 
CCC(=O)c1ccc(OCC(O)CN(CCc2ccccc2)Cc2ccccc2)cc1 (centres undefined) | -22.7% (inactive) | 
O=C(Nc1ccc2c(c1)CCC2)C1CCN(c2c3c(nc4ncnn24)CCC3)CC1 | -26% [at 57.5 µM] (inactive) | 
O=C(Nc1nccs1)c1cccc(N2C(=O)c3cccc4c([N+](=O)[O-])ccc(c34)C2=O)c1 | -18.8% [at 57.5 µM] (inactive) | 
O=C(N/N=C/c1ccc(O)cc1O)c1ccncc1 | -15.1% (inactive) | 
CC[n+]1c(C=C2C=C(C)OC(C)=C2)sc2ccccc21 |  | 11.2 µM (active)
CC(=O)c1cccc(NC(=O)c2cccc3c(-c4cccc(C(N)=O)c4)coc23)c1 |  | 20 µM (active)
CC(C)C(=O)NC(c1cccc([N+](=O)[O-])c1)c1ccc2cccnc2c1O (centres undefined) |  | 7.94 µM (active)
CCCCCC(=O)N/N=C(\C)c1ccccn1 | -17.7% (inactive) | 
O=S(=O)(c1ccc2nc(COc3ccc(Cl)cc3Cl)[nH]c2c1)N1CCOCC1 | 3.51% (inactive) | 
Cc1ccc(-c2c(C#N)c(N)n3c(nc4ccccc43)c2C#N)cc1 | -27.3% [at 57.5 µM] (inactive) | 
O=C(CSc1nnc(-c2ccc(Br)cc2)o1)Nc1cccc(C(=O)O)c1 | -4.75% [at 57.5 µM] (inactive) | 
O=C(CNc1cccc(C(F)(F)F)c1)Nc1cccc(S(=O)(=O)N2CCCC2)c1 | -24.1% [at 57.5 µM] (inactive) | 
CCN(CC)C(=O)C1=C(C)N(CCC2=CCCCC2)C(=O)C(CC(=O)NC(c2ccccc2)c2ccccc2)C1 (centres undefined) | -11.3% (inactive) | 
Cc1cc(C)c(C(=O)N2CCCC(N3CCN(c4cccc(C(F)(F)F)c4)CC3)C2)o1 (centres undefined) | -17.7% (inactive) | 
